Bioassay records: PubChem BioAssay, National Center for Advancing Translational Sciences (NCATS)
uPA generation: cell surface uPA generation inhibition; cell surface uPA generation assay, qHTS; Potency, µM (top dose mostly 38.3 µM), for inactives: at the highest dose activity change, negative = inhibition, usual class: inhibitors; 0.31% of 330,000 active; AID 540303; active = well fitted inhibition curve with a large enough effect; inconclusive = small, poorly fitted or top-dose-only effect; inactive = no such curve, though single readings can be large or run the other way; tested in mouse RAW 264.7 cells; also: potency is read from the fitted curve at half-maximal effect; % is scaled to controls: 0 for no effect and ±100 for the full control effect; nearly all actives have a fitted effect of over 55% in size
ATXN2 expr inh: ATXN2 expression inhibition; HEK-293 ATXN2-luciferase reporter, luminescence, 24 h; Potency, µM (titrated, usually from 57 µM), inactives show at the top dose activity change, negative = inhibition, actives largely listed as inhibitors; 0.72% of 360,000 active; also: potency is read from the fitted curve at half-maximal effect; % is scaled to controls: 0 for no effect and ±100 for the full control effect; nearly all actives have a fitted effect of over 55% in size
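qHTS (up to 57 uM final) was run with 24 h compound exposure of reporter cells at 37 °C. Each well was multiplexed: SteadyGlo luminescence measured ATXN2-luciferase expression after a fluorogenic Gly-Phe-AFC viability readout (25 uM final).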
HepG2 viability: kills HepG2 cells in TGF-b inhibitor counter-screen; 0.76% of 410,000 active; Potency, µM (highest dose often 46.1 µM), for inactives: top-dose activity change, negative = cytotoxicity, actives largely listed as cytotoxic; HepG2 CAGA-GFP viability, ATP luminescence, 18 h; also: potency is read from the fitted curve at half-maximal effect
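HepG2 CAGA-GFP cells (1000/well, DMEM with 1% FBS) received compound, then TGF-beta at 500 pg/mL final, and were incubated 18 hours at 37 degrees C. Viability was read by CellTiter-Glo luminescence. Media-only wells were set as complete cell-killing and DMSO as no toxicity.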
TGFb SMAD3 inh: blocks TGF-b signaling; HepG2 CAGA-GFP TGF-b/SMAD3 reporter, GFP fluorescence, 18 h; TGF-beta stimulated, 500 pg/mL final; Potency, µM (doses to about 46.1 µM), for the others: top-dose activity, negative = inhibition, actives largely listed as inhibitors; 1.2% of 410,000 active; also: potency is read from the fitted curve at half-maximal effect; % is scaled to controls: 0 for no effect and ±100 for the full control effect; nearly all actives have a fitted effect of over 65% in size
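Per well, imaged GFP fluorescence of HEPG2 CAGA-GFP cells gives the signal; cells get compound, then TGF-beta (500 pg/mL final), 18 h at 37 degrees C; %Activity versus -TGF-beta and +DMSO controls.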
ATXN viability: reduces viability in counter-screen for ATXN expression inhibitors | S2 cells (HEK-293 line with an ATXN2-luciferase reporter) viability, CellTiter-Fluor protease fluorescence, 24 h | Potency, µM (highest dose often 56.7 µM), most hits filed as cytotoxic | 0.49% of 400,000 active | AID 651635; also: potency is read from the fitted curve at half-maximal effect; nearly all actives have a fitted effect of over 40% in size
Giardia kill: kills Giardia lamblia | Giardia lamblia trophozoite viability | activity change, % at 7.66 µM, hits read low | 0.15% of 340,000 active | AID 540267; in the data active = activity change below about -80%; inconclusive = between about -30% and that limit;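 also: parasites exposed to compound for two days anaerobically before the ATP read; % is scaled to controls: 0 for no effect and ±100 for the full control effect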
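Viability, read as ATP luminescence: trophozoites at 100 cells/well, compound added, 48 hrs anaerobic at 37 deg C, then 15-30 min room-temperature development before reading.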
An asterisk follows results filed as active; i = inactive; ? = inconclusive; nt = no result shown; ! = not confirmed by another sample; [ ] = dose if it differs, or a comment. Rows were chosen to be rich in hits. Some 2.6% of all compounds tested hit in one or more screens of this group. Unless noted, calls follow the shape of the dose curve; as a rule, active = well fitted curve in the direction sought with a large enough effect; inconclusive = small, poorly fitted or top-dose-only effect, or another doubt; inactive = no such curve, though single readings can be large; an effect the other way counts as inactive or inconclusive.

SMILES	uPA generation	ATXN2 expr inh	HepG2 viability	TGFb SMAD3 inh	ATXN viability	Giardia kill
O=C(NCC1Cc2cccc(-c3ncccn3)c2O1)c1cccc(-c2ccccc2F)c1 (stereo not drawn)	nt	nt	nt	nt	i	nt
CCCn1c(=N)n(CC(O)COc2cccc(C)c2)c2ccccc21 (stereo not drawn)	-12.7%	?	-55.4%	-0.7%	?	14.7
Cn1c(O)c(N=NC(=O)c2cc(-c3cccs3)nc3ccccc23)c2ccccc21	-1.5%	-24.2%	-11.0%	?	?	-1.5
CC(C)c1ccc(NC(=O)CN2C(=O)C3(SCC(=O)N3c3ccc(F)cc3)c3ccccc32)cc1 (stereo not drawn)	nt	-25.5%	-23.9%	-27.8%	i	nt
Cc1ccc(C)c(N2CCN(S(=O)(=O)c3ccc4[nH]c5c(c4c3)CCCC5)CC2)c1	nt	-13.7%	-6.8%	12.6µM*	i	nt
CSc1ccccc1C(=O)NCC1Cc2cc(F)cc(-c3cnccn3)c2O1 (stereo not drawn)	nt	nt	nt	nt	i	nt
CC(/C=N/NC(=O)c1nnn(-c2nonc2N)c1CN(C)C)=C\c1ccco1	2.7%	-9.4%	-9.3%	10.7%	i	-10.0
COC(=O)C(Nc1ccccc1Cl)(c1cc(C)c(O)c(C)c1)C(F)(F)F (stereo not drawn)	-5.6%	?	15.8µM*	10µM*	i	18.5
CCC(=O)NC(c1cc(Cl)c2cccnc2c1O)C(C)C (stereo not drawn)	?	7.08µM*	-42.3%	2.82µM*	?	3.0
O=c1c2ccccc2oc2ccc(NCCCn3ccnc3)cc12	4.47µM*	-16.6%	-1.9%	-6.4%	i	-10.2
COc1ccc(N(Cc2ccccc2)C(=O)CSc2nnc(Cn3nnc4ccccc43)o2)cc1	-4.7%	?	-10.2%	-11.4%	i	-25.7
Brc1ccc(CNc2nc3ccccc3n2CCN2CCCCC2)cc1	?	-32.3%	-74.4%	?	?	-83.4*
COc1ccccc1C(=O)Nc1onc2c1CCCC2	nt	-22.3%	-6.5%	-0.3%	i	nt
CC(=O)c1cc(Cl)ccc1OC(=O)c1ccco1	9.9%	4.7%	-1.6%	10.3%	i	18.9
C=CCC[C@@H](Cc1ccc(F)cc1)C(=O)OC[C@@H](NC(=O)[C@@H](CC=C)CC(=O)N[C@@H](CO)Cc1ccccc1)C(C)(C)C	?	?	-0.9%	?	22.4µM*	1.1
O=C(O)C1(Cc2cccc(Nc3nccs3)n2)CCC(Oc2cccc(Cl)c2F)CC1 (stereo not drawn)	nt	14.2%	nt	nt	nt	nt
N#Cc1cc2c(nc1SCc1ccccc1)CCC2	5.4%	-2.6%	-32.5%	-5.9%	i	22.1
CN(C)c1cc(-c2ccccc2)nc(N)n1	10µM*	6.9%	-0.3%	2.0%	i	10.4
COc1ccc(CCC(=O)O)cc1	nt	nt	-3.1%	1.7%	nt	nt
COc1cccc(OCC(=O)Nc2cc(Cl)ccc2Oc2ccccc2)c1	7.8%	28.2µM*	-13.4%	-0.5%	?	-17.3
CCOC(=O)CSc1nnc2n(-c3ccccc3)c(=O)c3c4c(sc3n12)CC(C(C)(C)C)CC4 (stereo not drawn)	nt	?	11.2µM*	?	nt	nt
COc1cccc(-n2nnnc2SCC(=O)Nc2ccccc2OC)c1	-8.0%	-8.2%	-10.7%	4.2%	i	-16.8
COCCNC(=O)C1(C)CCCN(C(=O)c2ccc(OC)cc2OC)C1 (stereo not drawn)	nt	3.5%	-16.1%	-8.0%	i	nt
OC(COCC(F)(F)C(F)(F)C(F)(F)C(F)F)Cn1c2ccccc2c2ccccc21 (stereo not drawn)	-1.0%	?	17.8µM*	?	?	-16.3
COc1cc(CNCCO)cc(Cl)c1OCc1ccc(Cl)cc1Cl	3.3%	15.8µM*	-190.0%	22.4µM*	35.5µM*	-17.9
SMILES	uPA generation	ATXN2 expr inh	HepG2 viability	TGFb SMAD3 inh	ATXN viability	Giardia kill
COc1cc(C#Cc2c(-c3cncn3C)n(C)c3ccc(-c4cnc(OC)nc4)cc23)cc(OC)c1	-26.3%	20µM*	-36.4%	?	i	-5.8
Nc1ccc(-c2nc3ccc(N)cc3s2)cc1	-5.9%	20µM*	-26.4%	-14.1%	i	?
CCOC(=O)c1cnc2ccc(OCC)cc2c1N1CCN(c2ccccc2F)CC1	nt	0.0%	-27.3%	11.2µM*	?	nt
CC(C)(C)c1ccc(OCC(O)CN(CCO)CC(O)Cn2ccc3ccccc32)cc1 (stereo not drawn)	-13.8%	-18.0%	-73.6%	11.2µM*	i	-17.8
COc1cc(NC(=O)CCl)ccc(=O)c1	nt	nt	0.708µM*	?	?	nt
COc1ccc(OCC(=O)Nc2nnc(S(=O)(=O)N3CCc4ccccc43)s2)cc1	nt	6.8%	-33.7%	?	i	nt
CC1(C(=O)Nc2ccc3c(c2)OCO3)CCN1Cc1cccc2c1OCO2 (stereo not drawn)	nt	-24.5%	3.5%	-7.6%	?	nt
COc1ccc(N2C(=O)CC(Sc3ncn[nH]3)C2=O)c(OC)c1 (stereo not drawn)	-15.1%	22.4µM*	-4.3%	?	nt	-1.7
Cc1cc(C)c2c(c1)C(=O)/C(=C/c1ccc(C(=O)O)cc1)CC2	-4.1%	59.7%	3.7%	3.5%	i	-8.9
Cc1ccc(S(=O)(=O)CC(=O)Nc2ncc([N+](=O)[O-])s2)cc1	-0.7%	0.8%	-0.5%	0.8%	i	-83.9*
O=C(Nc1cccc(C(F)(F)F)c1)C1CCCN(S(=O)(=O)c2cccc3nsnc23)C1 (stereo not drawn)	nt	-12.1%	-17.3%	6.31µM*	i	nt
Cc1ccc(-n2c(C)cc(C(=O)COc3cccnc3[N+](=O)[O-])c2C)cc1	-16.1%	-24.6%	3.1%	?	nt	?
CC1CCc2nc(-c3cc4c(ccc5ccccc54)oc3=O)sc2C1 (stereo not drawn)	nt	nt	1.6%	5.3%	nt	-4.7
Cc1ccccc1N=Nc1c(C)[nH]n(-c2ccccc2)c1=O	1.3%	-7.1%[11.3 µM]	-3.1%	12.0%	i	6.1
N#Cc1ccc(Nc2nc(-c3ccccc3)c(C(=O)c3ccccc3)s2)cc1	nt	?	11.2µM*	?	?	nt
Cc1ccc(S(=O)(=O)N(CC(O)Cn2c3ccccc3c3ccccc32)c2cccc(C(N)=O)c2)cc1 (stereo not drawn)	nt	?	11.2µM*	10µM*	?	nt
O=c1cc(-c2ccccc2)cc(-c2ccccc2)n1O	?	14.1µM*	-8.1%	?	15.8µM*	-7.6
CN(C)CCCNc1nc2cc(-c3ccccc3)sc2c(=O)n1C	nt	-1.6%	-19.2%	-3.0%	i	nt
CCOC(=O)[C@@H]1[C@H]2COc3ccc(Br)cc3[C@H]2N2C(=O)N(c3ccc(Br)cc3)C(=O)[C@]12C	-5.7%	6.5%	-14.9%	-23.9%	i	-11.8
